From PubChem BioAssay
CYP2C19 inh – blocks human cytochrome P450 2C19. P33261. CYP2C19 Supersomes, luciferin-H EGE luminescence, 30 min. inhibition, % at 5 µM. 21% of 96,000 active;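 active means CYP2C19 inhibition above a set limit at 5 µM in the primary screen, cut at about 50% in these data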;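 further: plate controls were negative control wells for no effect and 2.5 mM tranylcypromine positive control for full effect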
CYP2C19 act – activators of human cytochrome P450 2C19. AID 1025. 96,000 tested, under 10 active. recombinant CYP2C19, luciferin-H EGE luminescence; hits give high values; 0 = fully inhibited enzyme, 1 = untreated enzyme. P33261. activation factor at 5 µM;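 active means activation factor of at least 2 at 5 µM in the primary screen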;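 further: 0 = wells with 2.5 mM tranylcypromine and 1 = vehicle-only wells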
CD11b adhes enh – CD11b/CD18-fibrinogen binding enhancement | 0.07% of 93,000 active | K562 CD11b/CD18 adhesion to fibrinogen, ATPlite luminescence | activation, % at 10 µM;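 active means 10 µM primary screen giving 50% or more activity, confirmed by 40% or more on retest at that dose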
Target sequence (P05107 whole entry, looked up, other chains not shown): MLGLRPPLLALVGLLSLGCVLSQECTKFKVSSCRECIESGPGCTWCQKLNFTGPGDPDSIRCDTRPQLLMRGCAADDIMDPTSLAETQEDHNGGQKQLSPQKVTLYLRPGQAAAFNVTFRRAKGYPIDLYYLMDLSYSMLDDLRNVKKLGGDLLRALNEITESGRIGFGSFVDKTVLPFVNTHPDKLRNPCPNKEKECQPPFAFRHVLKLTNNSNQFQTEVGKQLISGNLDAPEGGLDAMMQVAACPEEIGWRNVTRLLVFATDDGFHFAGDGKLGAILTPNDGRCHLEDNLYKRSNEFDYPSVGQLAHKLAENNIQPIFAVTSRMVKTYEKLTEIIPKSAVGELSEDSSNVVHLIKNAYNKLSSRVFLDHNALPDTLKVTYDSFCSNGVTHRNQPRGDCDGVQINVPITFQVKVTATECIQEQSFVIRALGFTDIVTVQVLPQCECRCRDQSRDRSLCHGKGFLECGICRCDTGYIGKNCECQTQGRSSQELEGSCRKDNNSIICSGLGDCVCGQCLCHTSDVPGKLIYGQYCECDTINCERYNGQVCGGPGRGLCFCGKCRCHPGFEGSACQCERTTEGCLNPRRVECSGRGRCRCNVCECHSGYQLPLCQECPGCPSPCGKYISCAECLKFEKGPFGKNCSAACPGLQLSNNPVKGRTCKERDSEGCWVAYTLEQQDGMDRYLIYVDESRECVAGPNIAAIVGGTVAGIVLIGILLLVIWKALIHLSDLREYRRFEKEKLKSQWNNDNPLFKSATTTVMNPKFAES
CD11b adhes inh – CD11b/CD18-fibrinogen binding inhibition; P05107+P11215; K562 CD11b/CD18 adhesion to fibrinogen, ATPlite luminescence; Mn2+ added to activate the integrin; AID 1497; 0.54% of 93,000 active; inhibition, % at 10 µM;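 active means primary inhibition of 50% or more at 10 µM, then 40% or more on retest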
CYP2C9 activ – CYP2C9 (human) activation | recombinant CYP2C9, luciferin-H conversion, luminescence; hits give high values; factor 1 = untreated enzyme, 0 = blocked | activation factor at 5 µM | 1.4% of 96,000 active | AID 1024;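 active means activation factor of 2 or more for CYP2C9 at a 5 µM dose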;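 further: 0 = sulfaphenazole-blocked wells and 1 = vehicle-only wells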
CYP2C9 inhib – human CYP2C9 inhibition; CYP2C9 Supersomes, luciferin-H conversion, luminescence; 20% of 96,000 active; P11712; inhibition, % at 5 µM;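 active means blocking of liver enzyme CYP2C9 beyond about 50% at 5 µM, limit read from the data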
An asterisk follows results filed as active. This is a sample that favours compounds with a hit; in the whole collection about 28% have one here.

For Cc1cc(NC(=O)c2cc3ncc(Br)cn3n2)no1 the results were CYP2C19 inh -8.0, CYP2C19 act 1.1, CD11b adhes enh -3.1, CD11b adhes inh -5.6, CYP2C9 activ 0.8 and CYP2C9 inhib 17.0.
Cc1ccc(NC(=O)CSc2nc(NS(=O)(=O)c3ccc(C)cc3)cc(=O)[nH]2)cc1 was read as CYP2C19 inh 27.6, CYP2C19 act 0.7, CD11b adhes enh 1.0, CD11b adhes inh -18.4, CYP2C9 activ 0.4 and CYP2C9 inhib 64.7*.
CCOc1ccc2nc(NC(=O)CSc3ccc(Cl)cc3)sc2c1 was read as CYP2C19 inh 6.4, CYP2C19 act 0.9, CD11b adhes enh 1.1, CD11b adhes inh 12.0, CYP2C9 activ 0.4 and CYP2C9 inhib 63.4*.
`CC(C)(C)C(=O)N(CCN(C(=O)C(C)(C)C)c1ccccc1)c1ccccc1` gave CYP2C19 inh 13.6, CYP2C19 act 0.9, CYP2C9 activ 0.8 and CYP2C9 inhib 15.0.
Screening O=C(CSc1nnc(-c2ccc(O)cc2)n1-c1ccccc1)CC(=O)Nc1ccccc1 returned CD11b adhes enh -5.5 and CD11b adhes inh 16.9.
For COc1cc(OC)cc(-c2cc(N)n(S(=O)(=O)Cc3ccccc3)n2)c1 the results were CYP2C19 inh 43.3, CYP2C19 act 0.6, CD11b adhes enh -1.3, CD11b adhes inh 1.8, CYP2C9 activ 0.1 and CYP2C9 inhib 87.3*.
For Cc1cccc(C(=O)N2CCC(n3nnc4cc(F)ccc43)CC2)c1 the results were CYP2C19 inh 83.8*, CYP2C19 act 0.2, CD11b adhes enh 8.6, CD11b adhes inh 4.4, CYP2C9 activ 0.2 and CYP2C9 inhib 82.0*.
For C=CCOc1ccccc1CNn1nnnc1N the results were CYP2C19 inh 35.4, CYP2C19 act 0.6, CD11b adhes enh -0.9, CD11b adhes inh 21.8, CYP2C9 activ 1.1 and CYP2C9 inhib -6.6.
For CN(C)CCN1C(=O)c2oc3ccc(Cl)cc3c(=O)c2C1c1cccc(Br)c1 (stereo not drawn) the results were CYP2C19 inh 6.9, CYP2C19 act 0.9, CD11b adhes enh 12.9, CD11b adhes inh -6.4, CYP2C9 activ 0.7 and CYP2C9 inhib 28.0.
`O=C(c1ccccc1Cl)N1CCN(c2ccccn2)CC1` gave CYP2C19 inh 81.7*, CYP2C19 act 0.2, CD11b adhes enh 8.3, CD11b adhes inh -12.2, CYP2C9 activ 0.2 and CYP2C9 inhib 77.5*.
`N#CC(c1ccc(Cl)cc1)c1ccc2c(C(F)(F)F)cc(C(F)(F)F)nc2n1` (stereo not drawn) gave CYP2C19 inh 77.1*, CYP2C19 act 0.2, CD11b adhes enh -8.4, CD11b adhes inh 88.2*, CYP2C9 activ 0.2 and CYP2C9 inhib 75.9*.
`Cc1cc(C)n(C(=O)CCCC(=O)n2nc(C)cc2C)n1` gave CYP2C19 inh 18.2, CYP2C19 act 0.8, CD11b adhes enh -0.7, CD11b adhes inh -2.9, CYP2C9 activ 1.2 and CYP2C9 inhib -20.1.
For COC(=O)Cn1c(CN(Cc2ccccc2)Cc2ccccc2)nc2c1c(=O)[nH]c(=O)n2C the results were CYP2C19 inh 34.8, CYP2C19 act 0.7, CYP2C9 activ 0.5 and CYP2C9 inhib 52.7*.
`CC(C)NC(=O)c1cc(=O)n(C)c(=O)n1C` gave CYP2C19 inh 13.9, CYP2C19 act 0.9, CD11b adhes enh 0.4, CD11b adhes inh -5.4, CYP2C9 activ 0.9 and CYP2C9 inhib 10.5.
For CCCn1c(CN(Cc2ccccc2)Cc2ccccc2)nc2c1c(=O)n(C)c(=O)n2C the results were CYP2C19 inh 8.5, CYP2C19 act 0.9, CD11b adhes enh 1.4, CD11b adhes inh 14.8, CYP2C9 activ 0.1 and CYP2C9 inhib 86.6*.
Screening COc1ccc(S(=O)(=O)Nc2ccc3c(c2)OCCO3)cc1Cl returned CYP2C19 inh 99.1*, CYP2C19 act 0, CD11b adhes enh -1.8, CD11b adhes inh 17.3, CYP2C9 activ 0.1 and CYP2C9 inhib 93.4*.
For O=S(=O)(Nc1ccc(N2CCCCC2)cc1)c1cccs1 the results were CYP2C19 inh 98.2*, CYP2C19 act 0, CD11b adhes enh 2.3, CD11b adhes inh 64.3, CYP2C9 activ 0 and CYP2C9 inhib 100.4*.
`CCOc1ccc(CCNC(=O)C2CCN(c3nnc(-n4cccc4)s3)CC2)cc1OCC` gave CYP2C19 inh 43.2, CYP2C19 act 0.6, CD11b adhes enh 2.0, CD11b adhes inh -3.3, CYP2C9 activ 0.2 and CYP2C9 inhib 81.9*.
`Cc1ccccc1NC(=O)CNc1ccccc1C(=O)NCc1ccco1` gave CYP2C19 inh 68.1*, CYP2C19 act 0.3, CD11b adhes enh -1.6, CD11b adhes inh -12.9, CYP2C9 activ 0.8 and CYP2C9 inhib 24.4.
`O=C(OCC(=O)N1CCN(C(=O)c2ccco2)CC1)c1ccc(S(=O)(=O)N2CCCCC2)cc1` gave CYP2C19 inh 0.6, CYP2C19 act 1, CD11b adhes enh -1.9, CD11b adhes inh -6.8, CYP2C9 activ 0.4 and CYP2C9 inhib 59.7*.
`C=C(C)CN1C(=O)C(O)(CC(=O)c2ccc3c(c2)OCCO3)c2ccccc21` (stereo not drawn) gave CYP2C19 inh 81.7*, CYP2C19 act 0.2, CD11b adhes enh 3.8, CD11b adhes inh -17.3, CYP2C9 activ 0.6 and CYP2C9 inhib 40.0.
For COc1ccccc1C1SCCN1S(=O)(=O)c1cccc(C(F)(F)F)c1 (stereo not drawn) the results were CYP2C19 inh 31.0, CYP2C19 act 0.7, CD11b adhes enh 4.2, CD11b adhes inh 22.6, CYP2C9 activ 1.6 and CYP2C9 inhib -63.4.
For CC(C)COC(=O)c1cc(=O)[nH]c2ccccc12 the results were CYP2C19 inh -2.1, CYP2C19 act 1, CD11b adhes enh 1.3, CD11b adhes inh -10.4, CYP2C9 activ 1.2 and CYP2C9 inhib -22.7.
`Cc1ccccc1C(=O)N1CCN(c2ccc(NC(=O)CSc3ccc(Cl)cc3)cc2)CC1` gave CYP2C19 inh 26.9, CYP2C19 act 0.7, CYP2C9 activ 0.6 and CYP2C9 inhib 44.8.
Screening CCOC(=O)C1CCCN(C(=O)c2cc(-c3ccccc3)on2)C1 (stereo not drawn) returned CYP2C19 inh 17.3, CYP2C19 act 0.8, CD11b adhes enh -5.6, CD11b adhes inh -15.7, CYP2C9 activ 2.5* and CYP2C9 inhib -155.0.
CC1CC(=O)c2cnc(Nc3ccccc3)nc2C1 (stereo not drawn) was read as CYP2C19 inh 38.5, CYP2C19 act 0.6, CD11b adhes enh -4.2, CD11b adhes inh -5.2, CYP2C9 activ 0.9 and CYP2C9 inhib 8.2.
`Cc1cc(NC(=O)CN2C(=O)C3CC=CCC3C2=O)no1` (stereo not drawn) gave CYP2C19 inh -8.6, CYP2C19 act 1.1, CD11b adhes enh -0.7, CD11b adhes inh -10.4, CYP2C9 activ 1.2 and CYP2C9 inhib -17.8.
O=c1c2ccccc2cnn1-c1ccc(Cl)cc1 was read as CYP2C19 inh 14.2, CYP2C19 act 0.9, CD11b adhes enh -5.3, CD11b adhes inh 9.4, CYP2C9 activ 0.9 and CYP2C9 inhib 10.3.
`CC(=O)Nn1c(-c2ccccc2)cc2ccccc21` gave CYP2C19 inh 23.9, CYP2C19 act 0.8, CD11b adhes enh -3.8, CD11b adhes inh 0.5, CYP2C9 activ 0.6 and CYP2C9 inhib 35.8.
